Measured values reported in publication PMC7862700, “An all-to-all approach to the identification of sequence-specific readers for epigenetic DNA modifications on cytosine”.

Tests used:
Experiment in all cases: DAPPL (digital affinity profiling via proximity ligation, sequencing); 10 mM Tris-HCl pH 7.5, 50 mM NaCl, 1 mM DTT, 4% glycerol, room temperature, 30 min; GST-TFs on glutathione beads, 16-mer random dsDNA library, 0.1% formaldehyde crosslink after washing; high values mean tight binding
FLI1 = target: T1, FLI1 (Homo sapiens, UniProt Q01543 1-452); conditions: protein: recombinant; tags: N-terminal GST; dsDNA, one strand shown
T1 sequence: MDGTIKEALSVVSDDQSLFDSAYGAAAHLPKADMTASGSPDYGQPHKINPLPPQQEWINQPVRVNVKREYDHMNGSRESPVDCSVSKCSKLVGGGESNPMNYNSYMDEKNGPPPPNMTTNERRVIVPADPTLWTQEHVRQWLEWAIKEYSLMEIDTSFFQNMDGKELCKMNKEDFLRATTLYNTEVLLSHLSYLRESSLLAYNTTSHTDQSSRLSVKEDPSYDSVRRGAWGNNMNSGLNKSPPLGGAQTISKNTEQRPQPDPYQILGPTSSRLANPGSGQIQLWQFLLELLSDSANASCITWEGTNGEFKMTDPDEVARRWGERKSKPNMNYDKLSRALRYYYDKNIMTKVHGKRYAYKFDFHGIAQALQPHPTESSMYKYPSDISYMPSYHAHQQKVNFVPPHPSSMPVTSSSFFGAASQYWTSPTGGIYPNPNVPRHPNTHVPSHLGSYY
How it was run: (§1)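 The binding signal reported is, for every hexamer, its read frequency for a factor over its read frequency for the tag-only sample. Reads came from pools of yeast-expressed, GST-fused human transcription factors on glutathione beads, barcoded with DNA and mixed with that sample, which were incubated with 200 nmole of a random double-stranded 16-mer DNA library in Tris/NaCl/DTT/glycerol buffer at room temperature for 30 min. After washing, the pools were crosslinked with 0.1% formaldehyde, proximity-ligated with BsaI/T4 ligase for 1 h at 37 °C, PCR-amplified and sequenced on an Illumina NextSeq500.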

ELK1 = target: T2, ELK1 (Homo sapiens, UniProt P19419 1-428); conditions: protein: recombinant; tags: N-terminal GST; dsDNA, one strand shown
T2 sequence: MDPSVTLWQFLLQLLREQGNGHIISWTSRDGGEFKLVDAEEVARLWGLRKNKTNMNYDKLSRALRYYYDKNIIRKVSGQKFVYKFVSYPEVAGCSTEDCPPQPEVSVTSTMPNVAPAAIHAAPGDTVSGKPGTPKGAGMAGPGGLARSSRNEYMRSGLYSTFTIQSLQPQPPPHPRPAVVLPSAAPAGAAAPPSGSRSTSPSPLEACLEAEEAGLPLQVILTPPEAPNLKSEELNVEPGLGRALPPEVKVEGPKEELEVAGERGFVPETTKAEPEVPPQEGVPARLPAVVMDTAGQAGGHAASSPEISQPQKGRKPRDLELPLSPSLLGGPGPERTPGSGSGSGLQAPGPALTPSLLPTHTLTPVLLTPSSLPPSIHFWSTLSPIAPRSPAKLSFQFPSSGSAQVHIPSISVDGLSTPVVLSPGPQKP
How it was run: as §1

GABPA = target: T3, GABPA (Homo sapiens, UniProt Q06546 1-454); conditions: protein: recombinant; tags: N-terminal GST; dsDNA, one strand shown
T3 sequence: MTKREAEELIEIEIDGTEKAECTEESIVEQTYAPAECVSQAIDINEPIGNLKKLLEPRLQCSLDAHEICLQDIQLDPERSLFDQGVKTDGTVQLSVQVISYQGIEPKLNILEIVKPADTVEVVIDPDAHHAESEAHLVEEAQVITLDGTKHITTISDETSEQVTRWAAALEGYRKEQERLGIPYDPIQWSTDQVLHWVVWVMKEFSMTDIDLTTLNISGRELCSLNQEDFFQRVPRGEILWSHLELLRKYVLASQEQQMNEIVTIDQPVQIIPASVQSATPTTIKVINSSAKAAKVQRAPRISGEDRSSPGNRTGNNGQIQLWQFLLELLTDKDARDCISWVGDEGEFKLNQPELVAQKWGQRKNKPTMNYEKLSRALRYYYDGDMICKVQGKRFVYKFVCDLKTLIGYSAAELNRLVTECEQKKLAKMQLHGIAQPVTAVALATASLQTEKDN
How it was run: as §1

ERG = target: T4, ERG (Homo sapiens, UniProt P11308 1-479); conditions: protein: recombinant; tags: N-terminal GST; dsDNA, one strand shown
T4 sequence: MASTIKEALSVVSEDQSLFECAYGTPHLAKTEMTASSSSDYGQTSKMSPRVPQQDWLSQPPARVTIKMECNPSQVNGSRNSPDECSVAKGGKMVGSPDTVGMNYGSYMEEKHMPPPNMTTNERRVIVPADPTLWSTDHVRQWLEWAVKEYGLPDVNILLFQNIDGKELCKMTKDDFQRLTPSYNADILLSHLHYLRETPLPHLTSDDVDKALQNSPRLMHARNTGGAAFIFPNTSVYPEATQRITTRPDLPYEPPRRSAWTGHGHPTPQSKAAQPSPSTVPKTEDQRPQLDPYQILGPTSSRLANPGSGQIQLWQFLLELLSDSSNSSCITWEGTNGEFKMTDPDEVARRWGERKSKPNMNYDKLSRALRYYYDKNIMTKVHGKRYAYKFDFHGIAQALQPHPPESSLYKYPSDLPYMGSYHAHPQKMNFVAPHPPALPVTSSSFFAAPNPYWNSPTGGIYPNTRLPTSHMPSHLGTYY
How it was run: as §1

ELF1 = ELF1 (Homo sapiens, UniProt P32519 1-619); conditions: protein: recombinant; tags: N-terminal GST; dsDNA, one strand shown
Chain of ELF1 (P32519 whole entry): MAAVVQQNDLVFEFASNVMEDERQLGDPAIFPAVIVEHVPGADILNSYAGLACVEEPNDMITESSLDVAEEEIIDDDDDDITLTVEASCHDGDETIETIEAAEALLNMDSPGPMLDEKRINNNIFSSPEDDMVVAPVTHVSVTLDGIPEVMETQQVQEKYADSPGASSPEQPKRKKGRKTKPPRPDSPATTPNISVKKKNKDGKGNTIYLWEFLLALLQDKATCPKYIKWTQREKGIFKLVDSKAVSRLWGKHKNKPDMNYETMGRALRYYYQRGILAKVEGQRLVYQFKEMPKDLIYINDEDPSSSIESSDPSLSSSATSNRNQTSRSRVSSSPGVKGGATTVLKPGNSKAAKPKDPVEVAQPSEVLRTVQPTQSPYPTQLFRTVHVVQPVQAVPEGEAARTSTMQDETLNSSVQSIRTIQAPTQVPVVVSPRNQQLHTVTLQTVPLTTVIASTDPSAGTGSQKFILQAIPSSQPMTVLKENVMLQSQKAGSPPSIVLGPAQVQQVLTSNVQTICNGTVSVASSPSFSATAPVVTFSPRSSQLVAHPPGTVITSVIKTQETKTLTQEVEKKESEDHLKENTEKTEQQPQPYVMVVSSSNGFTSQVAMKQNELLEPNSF
How it was run: as §1

EHF = target: T5, EHF (Homo sapiens, UniProt Q9NZC4 1-300); conditions: protein: recombinant; tags: N-terminal GST; dsDNA, one strand shown
T5 sequence: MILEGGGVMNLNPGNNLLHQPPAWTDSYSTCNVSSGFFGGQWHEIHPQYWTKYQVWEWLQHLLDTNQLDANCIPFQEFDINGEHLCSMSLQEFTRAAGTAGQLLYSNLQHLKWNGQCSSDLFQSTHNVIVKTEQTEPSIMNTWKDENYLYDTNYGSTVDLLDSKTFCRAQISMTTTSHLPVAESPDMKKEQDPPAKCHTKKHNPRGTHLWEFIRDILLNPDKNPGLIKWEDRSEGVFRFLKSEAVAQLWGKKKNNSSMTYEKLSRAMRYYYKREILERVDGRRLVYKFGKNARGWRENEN
How it was run: as §1

SPI1 = SPI1 (Homo sapiens, UniProt P17947 1-270); conditions: protein: recombinant; tags: N-terminal GST; dsDNA, one strand shown
How it was run: as §1

SPIB = SPIB (Homo sapiens, UniProt Q01892 1-262); conditions: protein: recombinant; tags: N-terminal GST; dsDNA, one strand shown
Chain of SPIB (Q01892 whole entry): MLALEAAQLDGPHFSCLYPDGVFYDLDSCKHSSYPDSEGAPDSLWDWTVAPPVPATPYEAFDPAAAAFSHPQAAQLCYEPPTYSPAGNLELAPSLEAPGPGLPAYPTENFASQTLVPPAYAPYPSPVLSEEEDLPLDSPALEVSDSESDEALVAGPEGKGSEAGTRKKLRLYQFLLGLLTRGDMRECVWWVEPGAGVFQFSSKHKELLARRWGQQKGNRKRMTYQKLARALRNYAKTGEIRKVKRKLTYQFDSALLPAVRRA
How it was run: as §1

ELK3 = target: T6, ELK3 (Homo sapiens, UniProt P41970 1-407); conditions: protein: recombinant; tags: N-terminal GST; dsDNA, one strand shown
T6 sequence: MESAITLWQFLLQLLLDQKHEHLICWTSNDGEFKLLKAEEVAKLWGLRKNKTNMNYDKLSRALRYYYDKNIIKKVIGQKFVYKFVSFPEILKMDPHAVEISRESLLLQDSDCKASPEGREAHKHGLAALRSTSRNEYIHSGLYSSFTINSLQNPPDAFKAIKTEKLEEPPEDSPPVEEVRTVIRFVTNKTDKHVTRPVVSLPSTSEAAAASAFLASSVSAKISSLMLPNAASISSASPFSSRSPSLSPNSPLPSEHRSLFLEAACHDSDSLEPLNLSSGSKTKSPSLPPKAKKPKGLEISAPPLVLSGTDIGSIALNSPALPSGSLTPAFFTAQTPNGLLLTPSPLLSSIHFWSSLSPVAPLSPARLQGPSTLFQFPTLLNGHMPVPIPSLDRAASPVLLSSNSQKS
How it was run: as §1

FEV = target: T7, FEV (Homo sapiens, UniProt Q99581 1-238); conditions: protein: recombinant; tags: N-terminal GST; dsDNA, one strand shown
T7 sequence: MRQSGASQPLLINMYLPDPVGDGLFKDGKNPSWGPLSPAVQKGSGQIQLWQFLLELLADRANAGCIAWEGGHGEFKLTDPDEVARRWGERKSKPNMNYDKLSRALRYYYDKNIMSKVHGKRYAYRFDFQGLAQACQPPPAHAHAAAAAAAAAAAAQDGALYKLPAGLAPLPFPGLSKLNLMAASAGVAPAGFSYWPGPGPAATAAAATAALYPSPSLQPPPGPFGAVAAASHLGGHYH
How it was run: as §1

ETV5 = ETV5 (Homo sapiens, UniProt P41161 1-510); conditions: protein: recombinant; tags: N-terminal GST; dsDNA, one strand shown
Chain of ETV5 (P41161 whole entry): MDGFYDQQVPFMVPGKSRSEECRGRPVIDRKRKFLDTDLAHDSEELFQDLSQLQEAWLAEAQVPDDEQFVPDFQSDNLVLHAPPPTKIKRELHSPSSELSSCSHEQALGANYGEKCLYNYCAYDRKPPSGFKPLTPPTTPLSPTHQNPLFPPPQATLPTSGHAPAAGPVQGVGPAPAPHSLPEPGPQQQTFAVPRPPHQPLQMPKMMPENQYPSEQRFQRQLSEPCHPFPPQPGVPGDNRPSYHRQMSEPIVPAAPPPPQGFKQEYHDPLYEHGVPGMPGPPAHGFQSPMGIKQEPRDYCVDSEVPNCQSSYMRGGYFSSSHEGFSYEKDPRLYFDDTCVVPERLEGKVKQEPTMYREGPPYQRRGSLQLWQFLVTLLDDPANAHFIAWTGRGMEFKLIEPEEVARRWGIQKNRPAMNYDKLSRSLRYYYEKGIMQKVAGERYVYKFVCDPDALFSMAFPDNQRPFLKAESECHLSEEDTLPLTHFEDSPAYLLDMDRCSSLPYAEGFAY
How it was run: as §1

HSF1 = HSF1 (Homo sapiens, UniProt Q00613 1-529); conditions: protein: recombinant; tags: N-terminal GST; chain copies: 3; dsDNA, one strand shown
Chain of HSF1 (Q00613 whole entry): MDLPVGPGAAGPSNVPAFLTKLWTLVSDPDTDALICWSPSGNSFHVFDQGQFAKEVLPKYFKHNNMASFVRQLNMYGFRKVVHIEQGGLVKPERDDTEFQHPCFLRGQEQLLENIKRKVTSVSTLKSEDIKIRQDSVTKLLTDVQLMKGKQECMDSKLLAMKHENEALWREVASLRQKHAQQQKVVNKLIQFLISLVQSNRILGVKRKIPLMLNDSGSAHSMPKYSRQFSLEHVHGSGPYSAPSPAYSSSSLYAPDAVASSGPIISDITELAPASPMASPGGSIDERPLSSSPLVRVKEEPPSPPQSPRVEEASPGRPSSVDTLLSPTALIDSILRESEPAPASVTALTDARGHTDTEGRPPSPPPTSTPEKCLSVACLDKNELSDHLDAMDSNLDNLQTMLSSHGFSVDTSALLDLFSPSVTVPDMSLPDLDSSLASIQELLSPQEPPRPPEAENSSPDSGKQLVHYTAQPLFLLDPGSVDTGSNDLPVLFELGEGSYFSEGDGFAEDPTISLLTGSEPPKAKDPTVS
How it was run: as §1

ELF4 = ELF4 (Homo sapiens, UniProt Q99607 1-663); conditions: protein: recombinant; tags: N-terminal GST; dsDNA, one strand shown
Chain of ELF4 (Q99607 whole entry): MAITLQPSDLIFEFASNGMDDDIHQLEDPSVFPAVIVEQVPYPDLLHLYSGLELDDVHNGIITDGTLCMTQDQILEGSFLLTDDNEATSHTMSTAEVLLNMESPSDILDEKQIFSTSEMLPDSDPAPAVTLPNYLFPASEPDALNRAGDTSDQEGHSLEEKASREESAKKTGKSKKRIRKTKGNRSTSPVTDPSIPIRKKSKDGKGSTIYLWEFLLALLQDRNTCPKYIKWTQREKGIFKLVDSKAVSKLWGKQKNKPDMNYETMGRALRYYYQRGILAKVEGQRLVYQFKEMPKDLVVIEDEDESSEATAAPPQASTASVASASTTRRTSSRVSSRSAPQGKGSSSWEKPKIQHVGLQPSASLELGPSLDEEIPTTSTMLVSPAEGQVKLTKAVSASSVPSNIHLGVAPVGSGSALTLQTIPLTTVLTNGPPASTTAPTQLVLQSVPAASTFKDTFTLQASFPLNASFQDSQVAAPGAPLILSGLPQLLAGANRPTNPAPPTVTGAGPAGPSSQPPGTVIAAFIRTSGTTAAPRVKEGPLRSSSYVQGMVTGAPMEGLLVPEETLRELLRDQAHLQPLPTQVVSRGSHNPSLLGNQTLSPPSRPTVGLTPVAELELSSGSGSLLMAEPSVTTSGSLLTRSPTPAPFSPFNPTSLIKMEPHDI
How it was run: as §1

ELK4 = target: T8, ELK4 (Homo sapiens, UniProt P28324-2 1-405); conditions: protein: recombinant; tags: N-terminal GST; dsDNA, one strand shown
T8 sequence: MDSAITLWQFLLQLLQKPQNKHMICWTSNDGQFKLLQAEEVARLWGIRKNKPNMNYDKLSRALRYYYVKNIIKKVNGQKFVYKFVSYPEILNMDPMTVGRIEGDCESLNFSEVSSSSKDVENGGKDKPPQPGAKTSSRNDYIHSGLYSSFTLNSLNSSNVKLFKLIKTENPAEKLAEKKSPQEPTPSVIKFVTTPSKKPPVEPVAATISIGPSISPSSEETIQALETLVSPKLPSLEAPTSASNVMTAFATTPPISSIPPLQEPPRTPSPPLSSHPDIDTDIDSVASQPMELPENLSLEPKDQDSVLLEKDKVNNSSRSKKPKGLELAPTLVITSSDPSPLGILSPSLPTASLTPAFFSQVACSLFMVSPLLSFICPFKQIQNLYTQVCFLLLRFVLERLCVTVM
How it was run: as §1

ETV2 = target: T9, ETV2 (Homo sapiens, UniProt O00321 1-342); conditions: protein: recombinant; tags: N-terminal GST; dsDNA, one strand shown
T9 sequence: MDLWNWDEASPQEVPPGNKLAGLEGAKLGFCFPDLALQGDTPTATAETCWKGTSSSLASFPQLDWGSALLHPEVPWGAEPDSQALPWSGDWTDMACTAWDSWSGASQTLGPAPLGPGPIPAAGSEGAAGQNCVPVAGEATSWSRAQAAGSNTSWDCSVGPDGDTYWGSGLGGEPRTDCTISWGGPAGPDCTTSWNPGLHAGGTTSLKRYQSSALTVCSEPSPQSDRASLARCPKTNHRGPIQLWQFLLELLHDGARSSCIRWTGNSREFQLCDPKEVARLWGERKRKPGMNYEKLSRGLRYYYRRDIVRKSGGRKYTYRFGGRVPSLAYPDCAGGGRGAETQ
How it was run: as §1

ELF3 = target: T10, ELF3 (Homo sapiens, UniProt P78545 1-371); conditions: protein: recombinant; tags: N-terminal GST; dsDNA, one strand shown
T10 sequence: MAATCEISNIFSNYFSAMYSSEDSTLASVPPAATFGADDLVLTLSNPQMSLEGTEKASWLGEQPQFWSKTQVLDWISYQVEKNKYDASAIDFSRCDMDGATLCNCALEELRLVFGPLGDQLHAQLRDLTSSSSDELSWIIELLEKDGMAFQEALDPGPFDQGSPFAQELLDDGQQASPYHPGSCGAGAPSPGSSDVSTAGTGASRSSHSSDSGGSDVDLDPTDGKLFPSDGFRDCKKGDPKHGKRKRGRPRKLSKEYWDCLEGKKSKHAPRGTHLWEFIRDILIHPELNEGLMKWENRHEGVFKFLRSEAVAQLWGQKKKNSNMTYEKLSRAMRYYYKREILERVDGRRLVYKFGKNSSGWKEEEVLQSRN
How it was run: as §1

ETV1 = ETV1 (Homo sapiens, UniProt P50549 1-477); conditions: protein: recombinant; tags: N-terminal GST; dsDNA, one strand shown
Chain of ETV1 (P50549 whole entry): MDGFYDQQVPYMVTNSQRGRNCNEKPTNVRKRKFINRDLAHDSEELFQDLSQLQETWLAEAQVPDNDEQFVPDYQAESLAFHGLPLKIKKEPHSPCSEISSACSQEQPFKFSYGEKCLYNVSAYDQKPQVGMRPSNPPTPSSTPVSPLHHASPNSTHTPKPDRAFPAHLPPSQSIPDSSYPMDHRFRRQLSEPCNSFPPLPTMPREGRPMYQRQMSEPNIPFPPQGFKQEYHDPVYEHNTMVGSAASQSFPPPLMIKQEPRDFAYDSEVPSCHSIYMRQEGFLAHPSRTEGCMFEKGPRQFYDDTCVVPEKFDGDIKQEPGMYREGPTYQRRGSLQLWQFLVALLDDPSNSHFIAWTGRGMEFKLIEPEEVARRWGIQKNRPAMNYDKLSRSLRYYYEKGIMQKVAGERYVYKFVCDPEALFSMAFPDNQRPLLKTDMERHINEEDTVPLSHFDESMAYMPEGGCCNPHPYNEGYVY
How it was run: as §1

CRX = CRX (Homo sapiens, UniProt O43186 1-299); conditions: protein: recombinant; tags: N-terminal GST; dsDNA, one strand shown
Chain of CRX (O43186 whole entry): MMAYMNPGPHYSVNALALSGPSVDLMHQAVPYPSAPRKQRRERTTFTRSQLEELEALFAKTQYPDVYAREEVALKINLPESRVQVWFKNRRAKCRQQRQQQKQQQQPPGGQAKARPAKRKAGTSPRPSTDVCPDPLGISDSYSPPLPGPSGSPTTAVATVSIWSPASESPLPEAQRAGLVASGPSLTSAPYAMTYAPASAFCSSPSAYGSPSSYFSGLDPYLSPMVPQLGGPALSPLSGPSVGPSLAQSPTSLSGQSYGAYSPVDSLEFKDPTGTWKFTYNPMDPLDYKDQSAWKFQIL
How it was run: as §1

Sequence | binding signal (FLI1) | binding signal (ELK1) | binding signal (GABPA) | binding signal (ERG) | binding signal (ELF1) | binding signal (EHF) | binding signal (SPI1) | binding signal (SPIB) | binding signal (ELK3) | binding signal (FEV) | binding signal (ETV5) | binding signal (HSF1) | binding signal (ELF4) | binding signal (ELK4) | binding signal (ETV2) | binding signal (ELF3) | binding signal (ETV1) | binding signal (CRX)
GCATTC | 1.15 fold enrichment (6-mer frequency, TF over GST control) | 1.16 fold enrichment (6-mer frequency, TF over GST control) | 1.18 fold enrichment (6-mer frequency, TF over GST control) | 1.12 fold enrichment (6-mer frequency, TF over GST control) | 1.13 fold enrichment (6-mer frequency, TF over GST control) | 1.07 fold enrichment (6-mer frequency, TF over GST control) | 1.15 fold enrichment (6-mer frequency, TF over GST control) | 1.12 fold enrichment (6-mer frequency, TF over GST control) | 1.03 fold enrichment (6-mer frequency, TF over GST control) | 1.08 fold enrichment (6-mer frequency, TF over GST control) | 1.1 fold enrichment (6-mer frequency, TF over GST control) | 1.17 fold enrichment (6-mer frequency, TF over GST control) | 1.1 fold enrichment (6-mer frequency, TF over GST control) | 1.05 fold enrichment (6-mer frequency, TF over GST control) | 1.09 fold enrichment (6-mer frequency, TF over GST control) | 1.11 fold enrichment (6-mer frequency, TF over GST control) | 1.24 fold enrichment (6-mer frequency, TF over GST control) | –
ATCGCA | 1.07 fold enrichment (6-mer frequency, TF over GST control) | 1.07 fold enrichment (6-mer frequency, TF over GST control) | 1.1 fold enrichment (6-mer frequency, TF over GST control) | 1.03 fold enrichment (6-mer frequency, TF over GST control) | 1.08 fold enrichment (6-mer frequency, TF over GST control) | 1.02 fold enrichment (6-mer frequency, TF over GST control) | – | – | 1.06 fold enrichment (6-mer frequency, TF over GST control) | 1.01 fold enrichment (6-mer frequency, TF over GST control) | 1 fold enrichment (6-mer frequency, TF over GST control) | 1.03 fold enrichment (6-mer frequency, TF over GST control) | 1.12 fold enrichment (6-mer frequency, TF over GST control) | 1.06 fold enrichment (6-mer frequency, TF over GST control) | – | – | 1.06 fold enrichment (6-mer frequency, TF over GST control) | 1.17 fold enrichment (6-mer frequency, TF over GST control)
